Assay results from PubChem BioAssay AID504339 (National Center for Advancing Translational Sciences (NCATS), 2011).
Hit rate of the full screen: of about 390,000 compounds, about 17,000 (4.4%) were called active. Inconclusive results (about 8%) are left out. For the sample, actives were picked, then their nearest neighbours and some compounds at random. Values without a mark were called inactive. Calls come from the whole dose curve; as a rule, active = well fitted inhibition curve with a large enough effect; inconclusive = small, poorly fitted or top-dose-only effect; inactive = no such curve, though single readings can be large or run the other way.
% is set by controls: 0 for no effect and ±100 for the full control effect; potency is the fitted concentration of half-maximal effect.
Note: nearly all actives have a fitted effect of over 50% in size.

What follows are molecules tested against Lysine-specific demethylase 4A (Homo sapiens) (UniProt O75164) (assay: qHTS Assay for Inhibitors of JMJD2A-Tudor Domain). Details: AlphaScreen JMJD2A-Tudor / H3K4me3 peptide binding; series mostly up to 114 µM; activity change, negative = inhibition: at the top concentration.
Lysine-specific demethylase 4A (Homo sapiens), sequence (O75164 whole entry, looked up, the tested form may be a part): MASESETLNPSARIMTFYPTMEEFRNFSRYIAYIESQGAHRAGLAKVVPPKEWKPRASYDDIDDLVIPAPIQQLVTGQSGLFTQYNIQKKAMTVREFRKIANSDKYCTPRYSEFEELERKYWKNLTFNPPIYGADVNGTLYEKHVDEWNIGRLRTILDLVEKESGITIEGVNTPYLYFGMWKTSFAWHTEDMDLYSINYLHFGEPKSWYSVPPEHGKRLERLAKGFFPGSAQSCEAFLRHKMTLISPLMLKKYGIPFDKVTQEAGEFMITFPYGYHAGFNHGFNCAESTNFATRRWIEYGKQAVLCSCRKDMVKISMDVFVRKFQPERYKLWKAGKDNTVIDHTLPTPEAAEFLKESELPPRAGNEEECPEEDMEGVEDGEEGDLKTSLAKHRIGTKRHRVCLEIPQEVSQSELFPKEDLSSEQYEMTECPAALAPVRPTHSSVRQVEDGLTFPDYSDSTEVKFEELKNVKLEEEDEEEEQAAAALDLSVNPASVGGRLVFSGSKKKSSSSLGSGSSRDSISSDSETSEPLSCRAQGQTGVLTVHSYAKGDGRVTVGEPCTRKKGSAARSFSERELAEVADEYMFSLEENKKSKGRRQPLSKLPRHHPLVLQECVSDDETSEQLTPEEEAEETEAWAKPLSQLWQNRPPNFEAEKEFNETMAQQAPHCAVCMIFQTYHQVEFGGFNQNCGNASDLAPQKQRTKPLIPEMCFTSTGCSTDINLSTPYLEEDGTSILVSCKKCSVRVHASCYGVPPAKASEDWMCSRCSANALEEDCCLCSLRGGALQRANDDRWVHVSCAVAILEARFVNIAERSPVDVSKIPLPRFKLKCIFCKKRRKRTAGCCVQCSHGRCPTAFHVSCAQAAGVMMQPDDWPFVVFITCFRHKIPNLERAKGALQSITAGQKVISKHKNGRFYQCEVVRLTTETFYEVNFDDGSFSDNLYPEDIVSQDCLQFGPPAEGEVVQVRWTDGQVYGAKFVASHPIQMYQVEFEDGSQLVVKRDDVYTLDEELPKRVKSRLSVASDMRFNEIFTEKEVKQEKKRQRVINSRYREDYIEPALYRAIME
For Cc1cc(C)c2oc(-c3cccc(NC(=O)c4cccc(F)c4)c3C)nc2c1, the “activity change, negative = inhibition” value was -10.8%. For COc1ccc(C(C(=O)NC(C)(C)C)N(Cc2ccc(F)cc2)C(=O)CCC(=O)Nc2cc(C)on2)cc1 (stereo unspecified), the “activity change, negative = inhibition” value was -19.1%. For CCOC(=O)c1c(S(=O)(=O)N2CCCC(C(=O)NCc3ccc(F)cc3)C2)c(C)n(CC)c1C (stereo unspecified), the “activity change, negative = inhibition” value was -34.3%. In the case of O=C(Cn1c(=O)n(Cc2cccs2)c(=O)c2cccnc21)Nc1ccc(F)cc1, the “activity change, negative = inhibition” value is reported as -9.09%. With CC(C)(C)N(CC#CCC(O)(c1ccccc1)C1CCCC1)CCO (stereo unspecified) the Potency was 50.1 µM (active). CC1=C(C(N)=O)C(c2ccc3c(c2)OCO3)n2nc(-c3cccc(C)c3)nc2N1 (stereo unspecified) was tested, and the “activity change, negative = inhibition” value was -10.1%. In the case of O=C1CC[C@@H]2CC3(C[C@@H]4CCN1[C@H]24)Nc1cc([N+](=O)[O-])ccc1NC3=NC1CCCCC1 (stereo partly specified), the “activity change, negative = inhibition” value is reported as -30.6%. Cc1ccc(C2=C/C(=C\c3cccnc3)C(=O)O2)cc1 was tested, and the “activity change, negative = inhibition” value was -18.6%. In the case of COc1cccc(CNC(=O)CCc2nc(-c3ccc(C)cc3)no2)c1, the “activity change, negative = inhibition” value is reported as 9.25%. C#CCOCCOCCOCCNc1nc(N2CCN(C(=O)CCCCCCCCCCNC(=O)[C@H]([C@@H](C)CC)n3cc(CCCCN=C(N)N)nn3)CC2)nc(N2CCN(C(=O)CCCCCCCCCCNC(=O)[C@H](CO)n3cc(CCCSC)nn3)CC2)n1 was tested, and the Potency was 20 µM (active). For O=C(Nc1ccc(OC(F)(F)F)cc1)c1cc2c(=O)n3ccccc3nc2s1, the “activity change, negative = inhibition” value was -18.1%. In the case of O=C(NCCCN1CCOCC1)c1cc(-c2ccc(Cl)cc2)on1, the “activity change, negative = inhibition” value is reported as -12.8%. COC(=O)c1ccccc1NC(=O)Cn1c(=O)cc(C)c2c(C)nn(-c3cccc(Cl)c3C)c21 was tested, and the “activity change, negative = inhibition” value was -9.33%. COc1ccccc1-c1cc(C(=O)N2CCCCC2)no1 was tested, and the “activity change, negative = inhibition” value was -6.94%. In the case of CCn1c(SCc2cccc(C(=O)O)c2)nnc1-c1ccc(Cl)cc1, the “activity change, negative = inhibition” value is reported as -10.2%. In the case of Cc1ccc(C)c(S(=O)(=O)N2CC(=O)Nc3ccccc32)c1, the Potency is reported as 79.4 µM (active). In the case of COc1cccc(C(=O)Nc2ccc3oc(-c4ccc5ccccc5c4)nc3c2)c1, the “activity change, negative = inhibition” value is reported as -27.5%. For CC(=O)Nc1ccc(NC(=O)c2cc3sccc3n2Cc2ccc(F)cc2)cc1, the “activity change, negative = inhibition” value was -17.8%. In the case of O=C(Nc1nnc(-c2ccccc2)o1)c1cccc(S(=O)(=O)N2CCOCC2)c1, the “activity change, negative = inhibition” value is reported as -5.56%. COc1ccc(-c2nn(-c3ccccc3)cc2CN2CCCO2)c(F)c1 was tested, and the “activity change, negative = inhibition” value was -26%. With COc1cccc(-c2nc(S(=O)(=O)c3ccc(C)cc3)c(NCc3ccccc3)o2)c1 the “activity change, negative = inhibition” value was -30.1%. In the case of Cc1cc2c(cc1C)NC1(C[C@H]3CCC(=O)N4CC[C@@H](C1)[C@@H]34)C(=NC(C)(C)CC(C)(C)C)N2 (stereo partly specified), the Potency is reported as 15.8 µM (active). O=C(CC1C(=O)N(c2ccccc2)C(=O)N1CCc1cccs1)Nc1ccc(F)cc1 (stereo unspecified) was tested, and the “activity change, negative = inhibition” value was -16.2%. O=C(CCC1CCCN(C(=O)Cc2ccc(F)cc2)C1)N1CCN(c2ccccn2)CC1 (stereo unspecified) was tested, and the “activity change, negative = inhibition” value was 2.46%. Cc1ccc(S(=O)(=O)/N=S(\C)C(C)C)cc1 (stereo unspecified) was tested, and the Potency was 50.1 µM (active). CCOc1ccc(S(=O)(=O)N(CC(=O)NCCSCc2ccc(C)cc2)c2ccccc2)cc1 was tested, and the “activity change, negative = inhibition” value was -10%. COc1ccc(-c2noc(CSc3nc4ccc(C)cc4[nH]3)n2)cc1 was tested, and the “activity change, negative = inhibition” value was -16%. With Cc1ccc2c(=O)c(C(=O)c3cccc(Cl)c3)cn(CC(=O)NCc3ccccc3)c2n1 the “activity change, negative = inhibition” value was 0.962%. In the case of COC(=O)C1(C)NC(c2ccc(F)cc2)C2C(=O)N(c3ccccc3)C(=O)C21 (stereo unspecified), the “activity change, negative = inhibition” value is reported as 1.31%. In the case of Cc1cc(C)cc(Nc2ncnc3onc(-c4ccc(F)cc4)c23)c1, the “activity change, negative = inhibition” value is reported as 19.4%. Cc1ccc(-n2c3nc(=O)[nH]c(=O)c-3cc3c(Cl)cccc32)cc1 was tested, and the “activity change, negative = inhibition” value was -12.4%. With COc1ccc(CNC(=O)c2cc3cccc(OC)c3oc2=O)cc1 the “activity change, negative = inhibition” value was -2.61%. With CC1CCCC(C)N1C(=O)CN1CCN(c2nc(-c3ccc(F)cc3)cs2)CC1 (stereo unspecified) the Potency was 79.4 µM (active). With CC(=O)c1sc(N/N=C/c2ccc(C(C)C)cc2)nc1C the “activity change, negative = inhibition” value was 4.81%. In the case of Cc1cc(C)cc(NC(=O)Cn2c(=O)c3ccccc3n3nncc23)c1, the “activity change, negative = inhibition” value is reported as -25.2%. For CN1CCN(CCCCOc2cccc3ccccc23)CC1, the “activity change, negative = inhibition” value was -30.3%. O=C(CNCc1ccco1)Nc1cc(S(=O)(=O)N2CCOCC2)ccc1N1CCCC1 was tested, and the Potency was 79.4 µM (active). Cc1ccc(C)c(NC(=S)NCC(c2cccnc2)N2CCOCC2)c1 (stereo unspecified) was tested, and the “activity change, negative = inhibition” value was -11.5%. With COC(=O)c1ccccc1NC(=O)c1cnn(-c2ccc(F)cc2)c1-n1cccc1 the “activity change, negative = inhibition” value was -11.7%. COc1ccc(Cc2nc3ccc(C(=O)NCc4ccccc4C)cc3o2)cc1 was tested, and the “activity change, negative = inhibition” value was -8.95%. For O=C(CSc1nc2c(c(=O)[nH]1)CN(Cc1ccc(F)cc1)CC2)Nc1ccccc1Cl, the “activity change, negative = inhibition” value was -12.3%. In the case of COc1ccc(CNC(=O)CSc2n[nH]c(N)n2)cc1OC, the “activity change, negative = inhibition” value is reported as -7.77%. For Cc1ccc(-c2n[nH]c(=S)n2/N=C/c2cc3c(cc2[N+](=O)[O-])OCO3)cc1, the Potency was 10 µM (active). In the case of CC(=O)Nc1ccc(NC(=O)CS(=O)(=O)c2cn(CC(=O)N3CCCCC3)c3ccccc23)cc1, the “activity change, negative = inhibition” value is reported as -3.42%. For Cc1ccc(C(=O)Nc2ccc(C)c(S(=O)(=O)N(C)C)c2)s1, the “activity change, negative = inhibition” value was -9.67%. For Cc1cc(N2C(=O)C(O)=C(C(=O)c3ccc(C)o3)C2c2ccc(OCc3ccccc3)cc2)no1 (stereo unspecified), the Potency was 44.7 µM (active). In the case of COc1ccc2[nH]cc(CCN3C(=O)c4ccc(C(=O)O)cc4C3=O)c2c1, the “activity change, negative = inhibition” value is reported as -10.6%. CC(C)(C)C1C/C(=C/c2ccco2)C(=O)/C(=C/c2ccco2)C1 (stereo unspecified) was tested, and the Potency was 31.6 µM (active). CCCS(=O)(=O)c1ncc(Cl)c(C(=O)Nc2scc(-c3ccccc3)c2C(=O)OCC)n1 was tested, and the “activity change, negative = inhibition” value was -35.8%. In the case of CCCn1c(NCc2ccccc2F)nc2ccccc21, the “activity change, negative = inhibition” value is reported as 4.36%. Cc1ccnc(-n2sc3ccccc3c2=O)n1 was tested, and the Potency was 6.31 µM (active).
